Data on 11 compounds can be found in paper PMC6792352, “Limited Chemical Structural Diversity Found to Modulate Thyroid Hormone Receptor in the Tox21 Chemical Library” (Environmental Health Perspectives, 2019).

Molecules are shown by their SMILES. Where a name gives a salt, the structure may show the parent alone. The full ranking holds about 7,300 compounds; the median of “AC50” is about 90,000 nM, and the lowest 2% start at about 20,000 nM. The list shows a part of the results.

In this test the test system is thyroid hormone receptor (endogenous TRα and TRβ). Details: species or system GH3-TRE-Luc (rat pituitary); GH3-TRE-Luc luciferase reporter transactivation, agonist mode, qHTS; RXR ligands can also activate indirectly. To be noted: read-out: TR_LUC_GH3_Agonist_AC50, agonist mode, primary qHTS, 24 h. On the technique in general: Quantitative high-throughput screening tests each substance at several concentrations.
Regarding `C[C@]12CC[C@H]3C(=CCc4cc(O)ccc43)[C@@H]1CCC2=O` [Equilin], the AC50 came to 3410 nM. The value for `COc1ccc(OC)c(C(O)C(C)N)c1` (centres unmarked) [Methoxamine hydrochloride] was 32000 nM.

In the case of `Cc1cc(NC(=O)C(=O)O)cc(C)c1Oc1ccc(O)c2c1CCC2` [CP-634384], the AC50 came out at 1.47 nM.

Turning to `CC1=C(/C=C/C(C)=C/C=C/C(C)=C\C(=O)O)C(C)(C)CCC1` [13-cis Retinoic acid], the AC50 is 133 nM. Next, `CC1=C(/C=C/C(C)=C\C=C\C(C)=C\C(=O)O)C(C)(C)CCC1` [9-cis Retinoic acid]: 4180 nM; `CC1=C(/C=C/C(C)=C/C=C/C(C)=C/C(=O)O)C(C)(C)CCC1` [all trans-Retinoic acid]: 319 nM; `NCC(=O)CCC(=O)O` [Aminolevulinic acid hydrochloride]: 28700 nM. Next, `CC(C)(C)CC(C)(C)c1ccc(O)c(Cc2ccc(Cl)cc2Cl)c1` [Clofoctol]: 1370 nM; `O=C(O)Cc1cc(I)c(Oc2cc(I)c(O)c(I)c2)c(I)c1` [Tetrac, 3,3ʹ,5,5ʹ-tetraiodothyroacetic acid]: 0.927 nM; `N[C@@H](Cc1cc(I)c(Oc2cc(I)c(O)c(I)c2)c(I)c1)C(=O)O` [Levothyroxine]: 7.89 nM. Next, `C[C@H](CCC(=O)NCC(=O)O)[C@H]1CC[C@H]2[C@@H]3[C@H](O)C[C@@H]4C[C@H](O)CC[C@]4(C)[C@H]3C[C@H](O)[C@]12C` [glycocholic acid]: 51800 nM.
